Measured values published in PubChem BioAssay (NCATS).
Records with an inconclusive call do not appear. A call without a number means that no potency is given here. Unmarked numbers belong to inactive results. Activity calls are given as the source filed them. Calls follow the shape of the dose curve; as a rule, active = well fitted curve in the direction sought with a large enough effect; inconclusive = small, poorly fitted or top-dose-only effect, or another doubt; inactive = no such curve, though single readings can be large; an effect the other way counts as inactive or inconclusive.

Target: Calcium and integrin-binding protein 1 (Homo sapiens) (UniProt Q99828)
Sequence (Q99828 whole entry, looked up): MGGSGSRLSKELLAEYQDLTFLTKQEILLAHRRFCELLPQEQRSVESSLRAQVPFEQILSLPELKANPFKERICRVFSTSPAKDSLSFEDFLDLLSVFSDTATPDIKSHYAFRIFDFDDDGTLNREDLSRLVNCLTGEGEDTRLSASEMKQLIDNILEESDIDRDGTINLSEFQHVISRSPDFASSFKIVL
Assay: Primary qHTS for Identification of Calcium Integrin Binding Protein 1 (CIB1) Competitor (AID 1508620);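 also: GST tagged CIB1 binding a fluorescein labelled alphaIIb integrin peptide tracer; top concentration of the series differs between compounds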
Settings: CIB1-GST / FITC-alphaIIb peptide fluorescence polarization; series mostly up to 57.7 µM; activity change, negative = inhibition: at the top concentration
Procedure, shortened: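 Fluorescence polarization competition: CIB1-GST (1 uM final) preincubated with compound 15 min at room temperature, then FITC-labeled alphaIIb peptide (100 nM final) added for another 15 min. Polarization read at Ex 480/Em 540.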

Row | Compound | outcome | activity change, negative = inhibition [%]
1 | NC(=O)c1cnccn1 | inactive | 
2 | COc1cc2c(cc1OC)CN(CCc1ccc(NC(=O)c3cccc4c(=O)c5cccc(OC)c5[nH]c34)cc1)CC2 | inactive | 
3 | CC(C)(C)NCC(O)c1ccc(O)c(CO)c1 (stereo not drawn) | inactive | 
4 | COc1cccc2cc(-c3nc(C4CCC(C(=O)O)CC4)n4ncnc(N)c34)[nH]c12 (stereo not drawn) | inactive | 
5 | CS(=O)(=O)c1cccc(CNc2nc(Nc3ccc4c(c3)CCC(=O)N4)ncc2C(F)(F)F)c1 | inactive | 
6 | O=C(O)CCc1ccc(NCc2cccc(Oc3ccccc3)c2)cc1 | inactive | 
7 | CCC(C)N(C)C(=O)c1cc2ccccc2c(-c2ccccc2Cl)n1 (stereo not drawn) |  | -2.03
8 | O=C(O)COCCN1CCN(C(c2ccccc2)c2ccc(Cl)cc2)CC1 (stereo not drawn) | inactive | 
9 | CC(C)(N)C(=O)N[C@H](COCc1ccccc1)C(=O)N1CCC2(CC1)CN(S(C)(=O)=O)c1ccccc12 | inactive | 
10 | CC(C)C[C@H](NC(=O)[C@@H](O)[C@H](N)Cc1ccccc1)C(=O)O |  | 4.75
11 | O=C(Nc1nc2ccccc2n1CCN1CCOCC1)c1cccc([N+](=O)[O-])c1 |  | -14.6
12 | CCn1cc(C(=O)O)c(=O)c2cc(F)c(N3CCNC(C)C3)c(F)c21 (stereo not drawn) | inactive | 
13 | COc1ccc(-c2oc3cc(OC)ccc3c2C(=O)c2ccc(C#N)cc2)cc1 |  | -3.83
14 | Cc1cccc(-c2[nH]c(C(C)(C)C)nc2-c2ccc3nccnc3c2)n1 |  | -6.48
15 | C[C@@H]1CN(Cc2ccc(F)cc2)[C@@H](C)CN1C(=O)c1cc2c(C(=O)C(=O)N(C)C)cn(C)c2cc1Cl | inactive | 
16 | NS(=O)(=O)c1cc2c(cc1Cl)NC=NS2(=O)=O | inactive | 
17 | CCN(CC)CCCC(C)Nc1nc(C)cc(Nc2ccc3nc(C)cc(N)c3c2)n1 (stereo not drawn) |  | 1.01
18 | Cn1cc(-c2ccc3nnc(C(F)(F)c4ccc5ncccc5c4)n3n2)cn1 | inactive | 
19 | O=NN(CCCl)C(=O)NCCCl | inactive | 
20 | COc1cc(Nc2ncc3c(n2)-c2ccc(Cl)cc2C(c2c(F)cccc2OC)=NC3)ccc1C(=O)O | inactive | 
21 | Cc1c(C)c2c(c(C)c1O)CCC(C)(COc1ccc(CC3SC(=O)NC3=O)cc1)O2 (stereo not drawn) | inactive | 
22 | O=C(NOC[C@H](O)CO)c1ccc(F)c(F)c1Nc1ccc(I)cc1F | inactive | 

System: not listed separately
Assay: Primary qHTS for small molecule stabilizers of the endoplasmic reticulum resident proteome: Secreted ER Calcium Modulated Protein (SERCaMP) assay (AID 1508630); also: potency is read from the fitted curve at half-maximal effect
Settings: SH-SY5Y GLuc-SERCaMP (Gaussia luciferase released on ER calcium loss) secretion, thapsigargin, luminescence; series mostly up to 38.4 µM; activity change, negative = inhibition: at the top concentration
Procedure, shortened: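 GLuc-SERCaMP-expressing SH-SY5Y cells, pretreated 16 h with compound, are challenged with thapsigargin to empty ER calcium stores; after 4 h, coelenterazine is added directly to the medium and luminescence is imaged.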

Row | Compound | Potency | activity change, negative = inhibition
23 | Cc1ccc(N(CC2=NCCN2)c2cccc(O)c2)cc1 | inactive | 
24 | COc1cc2c(cc1OC)CN(CCc1ccc(NC(=O)c3cccc4c(=O)c5cccc(OC)c5[nH]c34)cc1)CC2 |  | 151%
25 | O=C(O)CCc1ccc(NCc2cccc(Oc3ccccc3)c2)cc1 | inactive | 
26 | CCCCCCCc1ccc(CCc2cccc(O)c2C(=O)O)cc1 |  | 0%
27 | CCC(C)N(C)C(=O)c1cc2ccccc2c(-c2ccccc2Cl)n1 (stereo not drawn) | inactive | 
28 | CC(C)(N)C(=O)N[C@H](COCc1ccccc1)C(=O)N1CCC2(CC1)CN(S(C)(=O)=O)c1ccccc12 |  | -73.7%
29 | CC(C)C[C@H](NC(=O)[C@@H](O)[C@H](N)Cc1ccccc1)C(=O)O | inactive | 
30 | COc1ccccc1-c1cccc(-c2c(O)c3cc(C#N)c(Cl)cc3[nH]c2=O)c1 |  | -40.5% [at 76.3 µM]
31 | COc1ccc(-c2oc3cc(OC)ccc3c2C(=O)c2ccc(C#N)cc2)cc1 |  | 115%
32 | Cc1cc2c(C(C)C)c(O)c(O)c(C=O)c2c(O)c1-c1c(C)cc2c(C(C)C)c(O)c(O)c(C=O)c2c1O | inactive | 
33 | Cc1cccc(-c2[nH]c(C(C)(C)C)nc2-c2ccc3nccnc3c2)n1 |  | -27.1%
34 | C[C@@H]1CN(Cc2ccc(F)cc2)[C@@H](C)CN1C(=O)c1cc2c(C(=O)C(=O)N(C)C)cn(C)c2cc1Cl |  | 156%
35 | Cc1cnc(NC(=O)C2=C(O)c3ccccc3S(=O)(=O)N2C)s1 | inactive | 
36 | CN1CCN(CCCN2c3ccccc3Sc3ccc(C(F)(F)F)cc32)CC1 | inactive | 
37 | NS(=O)(=O)c1cc2c(cc1Cl)NC=NS2(=O)=O |  | -12.1%
38 | N=c1nc(N2CCCCC2)cc(N)n1O | inactive | 
39 | CCC(C)(C)C(=O)O[C@H]1C[C@@H](C)C=C2C=C[C@H](C)[C@H](CC[C@@H]3C[C@@H](O)CC(=O)O3)[C@H]21 | inactive | 
40 | C[C@]12CCC(=O)C=C1CC[C@@H]1[C@@H]2[C@@H](O)C[C@@]2(C)[C@H]1CC[C@]2(O)C(=O)CO | inactive | 
41 | CCOC(=O)C1=C[C@@]2(CC)CCCN3CCc4c(n1c1ccccc41)[C@H]32 |  | -1.28%
42 | CCN(CC)CCCC(C)Nc1nc(C)cc(Nc2ccc3nc(C)cc(N)c3c2)n1 (stereo not drawn) |  | 4.86%
43 | Cn1cc(-c2ccc3nnc(C(F)(F)c4ccc5ncccc5c4)n3n2)cn1 | 14.9 µM (active) | 
